Test systems include DU-145 prostate; K-562 leukemia; MALME-3M melanoma; MDA-MB-231 breast; RXF 393 renal; SF-268 CNS; SF-295 CNS; SF-539 CNS; UACC-257 melanoma; M14 melanoma; HT29 colon; SNB-75 CNS; SNB-19 CNS; U251 CNS; PC-3 prostate; SK-MEL-5 melanoma; UACC-62 melanoma; SK-MEL-28 melanoma; LOX IMVI melanoma.
Test in all cases: NCI-60 one-dose screen, 48 h (100 = growth as untreated, 0 = no growth, -100 = all killed)
Details in all cases: 10 µM unless noted

Drawing on PubChem BioAssay (NCI), this text covers growth for eight molecules.

Compounds without any hit were thinned out: in the full panel of roughly 83,000, 20% have a hit.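 Method: cells in 96-well plates; compound added at one concentration; 48 h incubation; percent growth measured; values under 10 scored active.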 A number with no mark means an inactive call. The source made the active and inactive calls.

In the case of `COc1ccc(C(C(=O)O)c2ccc(OC)cc2)cc1`, the growth in the experiment on DU-145 prostate was 105%; in the experiment with K-562 leukemia, 105%; in the experiment with MALME-3M melanoma it was 128%; with MDA-MB-231 breast it was 120%; in the experiment on RXF 393 renal it was 128%; in the experiment with SF-268 CNS, 103%. Besides, the growth in the experiment with SF-295 CNS was 104%; in the experiment on SF-539 CNS, 105%; with UACC-257 melanoma, 110%; in the experiment on M14 melanoma, 114%; in the experiment on HT29 colon, 114%; with SNB-75 CNS it was 72.2%. Besides, the growth in the experiment on SNB-19 CNS was 113%; in the experiment on U251 CNS, 113%; in the experiment on PC-3 prostate it was 101%; with SK-MEL-5 melanoma it was 110%; in the experiment with UACC-62 melanoma, 116%; with SK-MEL-28 melanoma, 107%.

Consider `Cc1ccccc1OC(=O)c1cccc(Cl)c1`, for which the growth in the experiment with DU-145 prostate was 126%; in the experiment on K-562 leukemia, 95.4%; in the experiment with MALME-3M melanoma, 97.3%; in the experiment with MDA-MB-231 breast, 118%; in the experiment with RXF 393 renal, 113%; with SF-268 CNS, 101%. The growth is 122% in the experiment with SF-295 CNS; 101% in the experiment on SF-539 CNS; 111% in the experiment with UACC-257 melanoma; 110% in the experiment with M14 melanoma; 103% in the experiment on HT29 colon; 86.2% in the experiment with SNB-75 CNS. Moreover, the growth was 109% in the experiment with SNB-19 CNS; 129% in the experiment with U251 CNS; 92.2% in the experiment with PC-3 prostate; 103% in the experiment with SK-MEL-5 melanoma; 105% with UACC-62 melanoma; 98% in the experiment with LOX IMVI melanoma. In addition, the growth in the experiment on SK-MEL-28 melanoma was 113%.

Turning to `C[n+]1c2ccccc2nc2c(N)cc(N)cc21`, the growth was 93.5% with DU-145 prostate; 36.4% in the experiment on K-562 leukemia; 3.51% (active) in the experiment with MALME-3M melanoma; 87.3% in the experiment with MDA-MB-231 breast; 112% with RXF 393 renal; 24.8% in the experiment on SF-268 CNS. For the same molecule, the growth was 89.5% with SF-295 CNS; 48.6% with SF-539 CNS; 92.8% in the experiment on UACC-257 melanoma; 96% in the experiment with M14 melanoma; 84.7% with HT29 colon; 75.2% in the experiment with SNB-75 CNS. The growth with SNB-19 CNS was -5.7% (active); in the experiment with U251 CNS, 8.86% (active); with PC-3 prostate, 77.6%; in the experiment on SK-MEL-5 melanoma it was 56.9%; with UACC-62 melanoma, 93%; in the experiment with LOX IMVI melanoma, 77.3%. Further, in the experiment on SK-MEL-28 melanoma, the growth is 109%.

For `CCOC(=O)C1=C(C(=O)c2ccc(Br)cc2)C(c2ccc(Br)cc2)NC(=S)N1` (stereo unspecified), the growth is 113% in the experiment on DU-145 prostate; 106% in the experiment with K-562 leukemia; 107% with MALME-3M melanoma; 109% in the experiment with MDA-MB-231 breast; 109% in the experiment with RXF 393 renal; 98.6% with SF-268 CNS. In addition, the growth was 102% in the experiment on SF-295 CNS; 99.5% in the experiment on SF-539 CNS; 109% in the experiment on UACC-257 melanoma; 97.2% in the experiment with M14 melanoma; 104% in the experiment with HT29 colon; 93.1% in the experiment with SNB-75 CNS. The growth with SNB-19 CNS was 100%; in the experiment on U251 CNS, 95.8%; in the experiment on PC-3 prostate, 98.1%; in the experiment on SK-MEL-5 melanoma it was 103%; in the experiment with UACC-62 melanoma, 94.8%; in the experiment on LOX IMVI melanoma, 94%. In addition, the growth in the experiment on SK-MEL-28 melanoma is 105%.

With `C=C(C)[C@@H]1CC[C@]2(C(N)=O)CC[C@]3(C)[C@H](CC[C@@H]4[C@@]5(C)C/C(=C/c6cccnc6)C(=O)C(C)(C)[C@@H]5CC[C@]43C)[C@@H]12`, the growth with DU-145 prostate is 24.6% [100 µM]; in the experiment on K-562 leukemia, 6.74% [100 µM] (active); in the experiment with MALME-3M melanoma, -19.7% [100 µM] (active); in the experiment on MDA-MB-231 breast it was 0.809% [100 µM] (active); with RXF 393 renal, -8.8% [100 µM] (active); in the experiment on SF-268 CNS, 39.3% [100 µM]. Also, the growth is 6.69% [100 µM] (active) in the experiment with SF-295 CNS; -14.3% [100 µM] (active) in the experiment on SF-539 CNS; 20.8% [100 µM] in the experiment with UACC-257 melanoma; 15.7% [100 µM] with M14 melanoma; -45.3% [100 µM] (active) in the experiment on HT29 colon; 40.6% [100 µM] with SNB-75 CNS. Further, the growth with SNB-19 CNS is 27.8% [100 µM]; in the experiment with U251 CNS, 9.19% [100 µM] (active); in the experiment on PC-3 prostate, 11.7% [100 µM]; in the experiment on SK-MEL-5 melanoma, -61.9% [100 µM] (active); in the experiment on UACC-62 melanoma it was -1.04% [100 µM] (active); in the experiment with LOX IMVI melanoma it was -41.5% [100 µM] (active). Moreover, the growth in the experiment with SK-MEL-28 melanoma is -8.42% [100 µM] (active).

Consider `Brc1ccc2c(c1)CN(C1CCCCC1)CO2`, for which the growth in the experiment on DU-145 prostate was 111%; with K-562 leukemia it was 89.7%; in the experiment on MALME-3M melanoma, 115%; in the experiment on MDA-MB-231 breast it was 102%; in the experiment on RXF 393 renal it was 107%; in the experiment on SF-268 CNS, 96.4%. The growth was 104% in the experiment on SF-295 CNS; 98.2% in the experiment on SF-539 CNS; 120% with UACC-257 melanoma; 105% in the experiment on M14 melanoma; 103% in the experiment with HT29 colon; 82.2% in the experiment on SNB-75 CNS. Also, the growth is 103% in the experiment with SNB-19 CNS; 108% in the experiment with U251 CNS; 91.6% with PC-3 prostate; 104% in the experiment with SK-MEL-5 melanoma; 105% with UACC-62 melanoma; 95.1% with LOX IMVI melanoma. In addition, the growth in the experiment on SK-MEL-28 melanoma was 118%.

Consider `CCCCCCCCCCCCCCCCCCNC(=S)N/N=C/c1ccc(OC)c(OC)c1`, for which the growth is 102% in the experiment with DU-145 prostate; 98.8% with K-562 leukemia; 87.4% in the experiment on MALME-3M melanoma; 92.7% with MDA-MB-231 breast; 110% with RXF 393 renal; 98.7% in the experiment on SF-268 CNS. Also, the growth in the experiment on SF-295 CNS is 95.7%; in the experiment with SF-539 CNS, 93.6%; with UACC-257 melanoma, 100%; with M14 melanoma, 104%; in the experiment with HT29 colon, 99.9%; in the experiment with SNB-75 CNS, 88.2%. The growth is 94% in the experiment on SNB-19 CNS; 90.1% in the experiment on U251 CNS; 92.1% with PC-3 prostate; 95.3% in the experiment with SK-MEL-5 melanoma; 86.1% in the experiment on UACC-62 melanoma; 95.2% in the experiment with LOX IMVI melanoma. In addition, the growth in the experiment on SK-MEL-28 melanoma is 100%.

As to `CC1(C)CC[C@]23CC[C@]4(C)[C@H](CC[C@@H]5[C@@]6(C)C/C(=C/c7ccncc7)C(=O)C(C)(C)[C@@H]6CC[C@]54C)[C@H]2[C@H]1OC3=O`, the growth in the experiment on DU-145 prostate was 80.5% [100 µM]; with K-562 leukemia it was 50.7% [100 µM]; in the experiment on MALME-3M melanoma, 67.6% [100 µM]; in the experiment on MDA-MB-231 breast, 37.5% [100 µM]; in the experiment on RXF 393 renal it was 43.6% [100 µM]; in the experiment on SF-268 CNS, 42.7% [100 µM]. In addition, the growth with SF-295 CNS is 25.1% [100 µM]; in the experiment with SF-539 CNS, 6.84% [100 µM] (active); with UACC-257 melanoma it was 84.5% [100 µM]; in the experiment with M14 melanoma, 79.3% [100 µM]; in the experiment with HT29 colon, 71.5% [100 µM]; with SNB-75 CNS it was -49.9% [100 µM] (active). The growth is 17.3% [100 µM] with SNB-19 CNS; 39.2% [100 µM] in the experiment on U251 CNS; 50.5% [100 µM] in the experiment on PC-3 prostate; 36.3% [100 µM] with SK-MEL-5 melanoma; 56.4% [100 µM] with UACC-62 melanoma; 76.7% [100 µM] in the experiment on LOX IMVI melanoma. Further, the growth in the experiment on SK-MEL-28 melanoma is 87.7% [100 µM].
